Laboratory results as given in the supplement of paper PMC6555819.

Legend:
Experiment in all cases: PBM binding z-score (relative to random genomic background probes); higher = stronger binding; sequences stand for … in GC…GCGATTGACAGCGTAGAATGAAGG
[1] = test system: PPARg:RXRa DBDmut IVT, anti-RXR (DBD mutation: RXRa K156A/R161A, NR concentration 270 nM, RXRa partner concentration 90 nM)
Summary of the method: (§1)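 Antibodies against each partner of ligand-free nuclear receptor dimers (one per run) detected binding on custom Agilent 4×180K protein-binding microarrays after 1 h incubation. The double-stranded probes had 34-nt variable regions carrying direct-repeat seeds, single-nucleotide variants, half-site ablations and random human genomic background sequences. Binding z-scores, from regression-normalized fluorescence, use the random background probes as reference.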

[2] = test system: PPARg:RXRa IVT, anti-PPARg (NR concentration 270 nM, RXRa partner concentration 90 nM)
Summary of the method: as §1

[3] = test system: PPARg DBDmut:RXRa IVT, anti-PPARg (DBD mutation: PPARg1 K132A/R137A, NR concentration 270 nM, RXRa partner concentration 90 nM)
Summary of the method: as §1

[4] = test system: PPARg DBDmut IVT, anti-PPARg (DBD mutation: PPARg1 K132A/R137A, NR concentration 270 nM)
Summary of the method: as §1

[5] = test system: PPARg homodimer (NR concentration 180 nM)
Summary of the method: as §1

[6] = test system: PXR:RXRa (NR concentration 270 nM, RXRa partner concentration 90 nM)
Summary of the method: as §1

[7] = test system: PXR homodimer (NR concentration 270 nM)
Summary of the method: as §1

[8] = test system: RARa:RXR (NR concentration 270 nM, RXRa partner concentration 90 nM)
Summary of the method: as §1

[9] = test system: RARa homodimer (NR concentration 270 nM)
Summary of the method: as §1

[10] = test system: RARb:RXRa (NR concentration 270 nM, RXRa partner concentration 90 nM)
Summary of the method: as §1

[11] = test system: RARb homodimer (NR concentration 270 nM)
Summary of the method: as §1

[12] = test system: RARg:RXRa (NR concentration 270 nM, RXRa partner concentration 90 nM)
Summary of the method: as §1

[13] = test system: RARg homodimer (NR concentration 270 nM)
Summary of the method: as §1

[14] = test system: RXRa DBDmut IVT, anti-RXR (DBD mutation: RXRa K156A/R161A, NR concentration 90 nM)
Summary of the method: as §1

[15] = test system: RXRa homodimer (NR concentration 180 nM)
Summary of the method: as §1

[16] = test system: THRa:RXRa (NR concentration 90 nM, RXRa partner concentration 90 nM)
Summary of the method: as §1

[17] = test system: THRa homodimer (NR concentration 90 nM)
Summary of the method: as §1

[18] = test system: VDR homodimer (NR concentration 270 nM)
Summary of the method: as §1

Sequence	PBM binding z-score [1]	PBM binding z-score [2]	PBM binding z-score [3]	PBM binding z-score [4]	PBM binding z-score [5]	PBM binding z-score [6]	PBM binding z-score [7]	PBM binding z-score [8]	PBM binding z-score [9]	PBM binding z-score [10]	PBM binding z-score [11]	PBM binding z-score [12]	PBM binding z-score [13]	PBM binding z-score [14]	PBM binding z-score [15]	PBM binding z-score [16]	PBM binding z-score [17]	PBM binding z-score [18]
TCATATAGGTAAACCGGTGAAAGTCCGTAAGTTA	4.14	3.35	0.791	0.416	0.766	0.768	0.578	0.953	0.584	0.426	0.357	0.195	0.0982	1.45	0.746	0.262	0.203	0.541
CGAACTAGGTCACAACAGGACAGTGAAGGATGAT	8.41	8.69	2.32	1.05	1.54	1.85	0.241	1.87	0.573	3.79	3.02	4.09	4.79	1.63	2.91	4.09	1.16	0.27
CCTAGCAGGCCAATCTGGGACACTCAAGGCTTGA	3.13	2.73	-0.765	-0.94	-0.694	-0.828	-0.916	-0.753	-0.862	0.0896	-0.286	-0.31	0.0826	-0.25	-0.458	3.08	-0.247	-0.728
CCGGCTGGGGCAAAGGTTACCATACTCAGTACGA	0.545	3.78	-0.945	-1.06	1.1	2.59	-0.422	3.83	-0.653	2.41	2.25	3.68	1.69	-0.158	3.6	1.77	-0.377	-0.169
TCATATAGTTAAATGCTAGGTGAAAGTCCGATCT	2.22	0.879	0.746	1.69	1.11	0.631	0.356	0.763	1.49	0.272	0.141	0.1	0.364	1.68	0.476	0.852	0.605	0.158
CGAACTAGGTCAAGGACAGTCAATCTCCGCACGC	8.01	8.24	1.66	1.8	1.37	1.25	0.00572	2.09	0.256	4.08	3.32	3.79	4.63	1.46	2.57	3.19	1.96	0.563
CCTGCTAGGTCAATGGTCAACTAAAGCAGCTCGC	3.98	4.58	0.116	-1.17	1.41	1.22	-0.291	2.27	-0.296	3.79	3.11	3.77	4.5	1.64	2.55	2.41	0.723	0.324
TCGTATAGGTAAAGGTGAAAGTCGAACGATATGA	2.04	2.57	0.89	0.655	1.4	0.71	0.0439	1.58	0.749	2.07	1.77	1.52	1.35	0.714	2.12	1.24	-0.212	0.0316
TCCTGTAGATCAGCAGGTTAAGAAAGCTGGCCAA	1.6	-0.214	-0.0572	-0.0553	-0.125	0.286	-0.41	0.585	-0.442	0.219	-0.00726	-0.0905	-0.286	0.636	0.412	0.129	-0.526	-0.526
CTCGAAAGGTCGGATGAGGTGAGTATACGGATAA	0.154	0.983	0.973	-0.0346	0.968	3.55	-0.0327	2.62	0.562	3.32	2.69	3.2	3.26	0.982	2.94	5.16	1.3	0.327
CTACCAAGGTGCACAAGGTCGTTGATTACTATTC	0.47	0.223	0.019	-0.417	0.705	1.86	1.22	1.87	0.655	1.29	1.71	1.29	0.782	1.8	1.42	2.14	1.21	2.73
TCTATTAGTTGATTAGGGCAACAGAAACAGCGGA	2.04	1.59	1.69	1.06	1.02	0.573	0.374	0.636	1.08	0.82	0.664	0.691	0.686	0.926	0.691	0.607	0.289	0.253
CGTAGCAGGCCAATCTGGGTCACTCAAGGCTTGA	4.39	5.41	0.0881	-0.653	0.384	1.07	-0.642	1.47	-0.582	1.48	1.95	0.96	1.26	0.317	0.616	3.65	0.645	-0.295
CAAACTAGGTCAGAGAGGTCAAAGTCCGTGCGTA	7.7	8.02	1.22	0.373	4.15	6.24	10.2	6.29	2.07	4.84	5.19	6.39	6.79	2.74	7.07	4.43	2.45	6.12
CCTTACGGGTCAAGTTTATAGCACGGGTGGTACG	2.03	3.32	1.11	-0.333	4.02	3.89	0.698	4.34	1.46	4.19	3.32	5.13	4.78	2.07	5.03	2.56	0.164	3.09
TCTAATAGTTGAAGGGCAACCGACGAGTCCGTTT	2.21	0.129	1.32	0.0205	0.705	0.839	0.503	0.712	-0.387	1.53	1.24	0.639	0.887	1.7	0.869	0.0071	-0.423	1.41

Sequence	PBM binding z-score [1]	PBM binding z-score [2]	PBM binding z-score [3]	PBM binding z-score [4]	PBM binding z-score [5]	PBM binding z-score [6]	PBM binding z-score [7]	PBM binding z-score [8]	PBM binding z-score [9]	PBM binding z-score [10]	PBM binding z-score [11]	PBM binding z-score [12]	PBM binding z-score [13]	PBM binding z-score [14]	PBM binding z-score [15]	PBM binding z-score [16]	PBM binding z-score [17]	PBM binding z-score [18]
ACTAGTTGGTCAGTTGAGGTCACACACAATTCGG	1.58	2.98	1.37	0.982	3.72	5.67	2.39	4.98	1.56	3.54	4.23	3.87	4.02	1.51	4.05	5.15	5.39	4.05
CAATCTAGGTCAAGGTCAAAGTCGGTTTGTGCCA	8.63	8.84	5.16	1.26	4.33	5.3	1.93	5.63	1.12	4.9	5.05	5.89	6.37	3.25	5.61	4.65	4.37	4.3
CGTCCAAGGTCAGAGAGGTCAATGAATGCCGAGT	3.1	3.52	-0.295	-0.854	5.37	6.76	13.7	6.55	3.02	5.17	5.42	7	7.52	3.55	6.58	4.53	2.88	6.88
CGAACTAGGTCATTGACAGGCCAGTGAATAGTAA	8.3	7.98	0.866	1.34	1.29	1.34	-0.173	2.06	-0.0851	3.64	2.44	4.45	4.53	1.99	3.06	2.53	0.248	0.674
ACAGACCGGTGAGTGAAGGTAACTCAGCTGGACG	-0.439	-0.283	-0.662	-1.09	-0.786	-0.593	-0.655	-0.54	-0.997	-0.197	-0.506	-0.114	-0.11	-0.55	-0.109	0.21	-0.915	-0.72
TGAATGAGGTTAAAGATCAAGGAACGTGGCGTCG	1.88	3.3	0.538	0.468	0.301	2.23	-0.137	3.64	0.0967	2.11	0.599	2.57	1.35	1.24	4.06	2.41	0.289	0.251
TCGAGTAGGTTTGGGGCATTCAGAATGGCGTCGA	0.667	-0.179	-0.869	-0.587	-0.00492	-0.143	-0.414	-0.156	-0.479	-0.00663	0.408	-0.658	-0.913	0.194	-0.158	0.0533	0.0117	-0.0123
CGTCAAAGTTCAACTAAGGTAACGGAAAGCACGC	0.353	2.18	0.489	0.064	3.4	5.37	3.68	3.89	1.31	5.45	4.39	5.99	6.88	4.63	5.09	5.24	1.9	3.47
CATCAAAGTTCAACTAAGGTAACGTAAAGCACGC	0.365	1.94	1.26	1.35	3.92	5.93	5.95	4.5	3.5	5.37	4.32	5.94	6.82	4.67	5.76	5.1	2.29	4.37
CCTGCTAGGTCATGGTCAACTAATCTACAGTATG	4.88	4.48	0.715	0.58	1.66	1.82	-0.415	2.94	0.861	4.06	3.37	4.23	5.18	1.75	2.88	3.26	1.41	0.335
ATCGAAAGGTCGAGGTTAGTATAGAGAAAGGGAA	0.147	1.68	0.823	1.11	3.22	2.65	0.569	3.81	1.39	4.09	2.8	4.49	4.52	1.18	4.37	2.51	0.341	0.514
TAGGCTAGGTCATTCAGGGGCCAGTATAGAAAGC	2.09	3.13	1.07	0.104	3.69	2.64	0.0687	3.93	0.404	4.12	3.57	6.42	4.85	1.71	3.26	3.7	0.658	1.95
TCGAGTAGGTTACGGGCATTCAGAATGGCGTCGA	3.6	3.2	-0.359	-0.95	-0.405	0.127	-0.967	0.109	-1.16	1.29	0.362	0.594	0.594	-0.00223	0.855	0.116	-0.913	-0.716
GCTAGAAGGCCATTTGGGTCACTCAATGACGGGC	1.13	1.97	-0.158	-0.532	0.149	1.19	1.2	1.08	-0.572	2.2	2.47	1.61	2.24	0.256	1.05	2.42	0.686	1.05
GCTAATTGGTCAGTAAAAGGTCACACACCGGTCG	1.17	3.09	0.371	1.23	3.29	4.83	1.25	5.26	2.18	4.66	5.34	5.37	4.52	0.816	5.27	3.88	2.1	2.14
